Measured values from PubChem BioAssay (NCATS).
Results filed as inconclusive are left out. The source made the active and inactive calls. Calls follow the shape of the dose curve; as a rule, active = well fitted curve in the direction sought with a large enough effect; inconclusive = small, poorly fitted or top-dose-only effect, or another doubt; inactive = no such curve, though single readings can be large; an effect the other way counts as inactive or inconclusive.

Tests used:
[1] = NS1 protein of Zika virus - qHTS assay to identify small molecule inhibitors in human HEK 293 cells (AID 1347053); also: series mostly up to about 46 µM; nearly all actives have a fitted effect of over 55% in size
Summary of the method: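 HEK 293; 20 h pre-culture, 37 C/5% CO2; cpd 1 h pre-infection; ZIKV MR766, MOI = 0.5, 24 h, 37 C; TR-FRET NS1 readout (two anti-NS1 Abs); norm. to no-virus vs infected.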

[2] = qHTS of pediatric cancer cell lines to identify multiple opportunities for drug repurposing: Primary screen for TC32 cells (AID 1347089); also: nearly all actives have a fitted effect of over 60% in size
Summary of the method: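 TC32 cells, 500-1,000/well in growth medium, compound-treated 48 h at 37 °C; viability from CellTiter-Glo luminescence. Primary screen: MIPE 11-point (0.78 nM–46 µM final), NPC 8-point (0.59 nM–46 µM final); confirmatory at 11-point dilutions.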

[3] = qHTS of pediatric cancer cell lines to identify multiple opportunities for drug repurposing: Primary screen for DAOY cells (AID 1347090); also: series mostly up to about 46 µM; nearly all actives have a fitted effect of over 55% in size
Summary of the method: (§1)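 Eight- or eleven-point concentration series, 48 h treatment at 37 degrees C in growth media; readout CellTiter-Glo luminescence. Potency and efficacy were taken from the concentration-response curves.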

[4] = qHTS of pediatric cancer cell lines to identify multiple opportunities for drug repurposing: Primary screen for SJ-GBM2 cells (AID 1347091)
Summary of the method: as §1

[5] = qHTS of pediatric cancer cell lines to identify multiple opportunities for drug repurposing: Primary screen for A673 cells (AID 1347092); also: nearly all actives have a fitted effect of over 45% in size
Summary of the method: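 A673 cells (500-1,000 cells/well) were treated 48 hours at 37 degrees C with compounds at 11-point (0.78 nM to 46 µM) or 8-point (0.59 nM to 46 µM) dilutions. Viability read by CellTiter-Glo luminescence; concentration-response curves fitted.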

[6] = qHTS of pediatric cancer cell lines to identify multiple opportunities for drug repurposing: Primary screen for SK-N-MC cells (AID 1347093); also: series mostly up to about 46 µM
Summary of the method: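 Metabolically active cells were quantified by ATP-dependent luminescence (CellTiter-Glo, 15 min at room temperature) following 48 h treatment. Cells had been plated at 500-1,000 per well and settled for 5 h beforehand.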

[7] = qHTS of pediatric cancer cell lines to identify multiple opportunities for drug repurposing: Primary screen for BT-37 cells (AID 1347094); also: series mostly up to about 57 µM
Summary of the method: (§2)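 Readout: CellTiter-Glo luminescence, 48 h treatment. Controls DMSO (neutral) and bortezomib 2.3 µM final (positive). Potency and efficacy taken from primary-screen concentration-response curves.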

[8] = qHTS of pediatric cancer cell lines to identify multiple opportunities for drug repurposing: Primary screen for NB-EBc1 cells (AID 1347095)
Summary of the method: as §2

[9] = qHTS of pediatric cancer cell lines to identify multiple opportunities for drug repurposing: Primary screen for U-2 OS cells (AID 1347096); also: nearly all actives have a fitted effect of over 50% in size
Summary of the method: (§3)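 Cells (500-1,000/well) in growth media were settled 5 h at 37 degrees C, then given compounds for 48 h. Viability was read as CellTiter-Glo luminescence. Primary runs used MIPE at 11 points (0.78 nM-46 µM) and NPC at 8 points (0.59 nM-46 µM); follow-ups used 11 points.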

[10] = qHTS of pediatric cancer cell lines to identify multiple opportunities for drug repurposing: Primary screen for Saos-2 cells (AID 1347097); also: nearly all actives have a fitted effect of over 40% in size
Summary of the method: as §2

[11] = qHTS of pediatric cancer cell lines to identify multiple opportunities for drug repurposing: Primary screen for SK-N-SH cells (AID 1347098); also: nearly all actives have a fitted effect of over 65% in size
Summary of the method: (§4)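 Cells (500-1,000/well) rested 5 h, then received compounds for 48 h; metabolically active cells were measured by CellTiter-Glo luminescence. Final concentrations spanned up to 46 µM (MIPE, 11-point) or 0.59 nM-46 µM (NPC, 8-point) in primary screens, 11-point in follow-ups.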

[12] = qHTS of pediatric cancer cell lines to identify multiple opportunities for drug repurposing: Primary screen for NB1643 cells (AID 1347099); also: nearly all actives have a fitted effect of over 50% in size
Summary of the method: as §2

[13] = qHTS of pediatric cancer cell lines to identify multiple opportunities for drug repurposing: Primary screen for LAN-5 cells (AID 1347100)
Summary of the method: as §3

[14] = qHTS of pediatric cancer cell lines to identify multiple opportunities for drug repurposing: Primary screen for BT-12 cells (AID 1347101); also: nearly all actives have a fitted effect of over 25% in size
Summary of the method: as §4

[15] = qHTS of pediatric cancer cell lines to identify multiple opportunities for drug repurposing: Primary screen for Rh18 cells (AID 1347102); also: nearly all actives have a fitted effect of over 65% in size
Summary of the method: as §3

[16] = qHTS of pediatric cancer cell lines to identify multiple opportunities for drug repurposing: Primary screen for OHS-50 cells (AID 1347103); also: nearly all actives have a fitted effect of over 40% in size
Summary of the method: as §4

Measured: Potency

Cc1c(N)cccc1C(F)(F)F
inactive: all assays above

COc1cc(OC)nc(O[C@H](C(=O)O)C(OC)(c2ccccc2)c2ccccc2)n1
inactive: all assays above

Cc1onc(-c2c(Cl)cccc2Cl)c1C(=O)Cl
inactive: all assays above

O=[N+]([O-])c1nccn1CO[C@@H](CO)[C@H](O)CO
inactive: all assays above

CC(C)(Oc1ccc(Cl)cc1)C(=O)OCCCOC(=O)C(C)(C)Oc1ccc(Cl)cc1
inactive: all assays above

O=C(c1ccccc1)c1ccccc1
inactive: all assays above

CC(=O)OC[C@H]1O[C@@H](OC(C)=O)[C@H](OC(C)=O)[C@@H]1OC(C)=O
inactive: all assays above

CC(NC(CCc1ccccc1)C(=O)O)C(=O)N1C(=O)N(C)CC1C(=O)O (stereo not drawn)
inactive: all assays above
